# Screening results: PubChem, National Center for Advancing Translational Sciences (NCATS)
# CHX counter – counter-screen for Shiga toxin inhibitors: cycloheximide protein synthesis inhibition; cell reporter, cycloheximide protein synthesis inhibition counterscreen; max response, %; hit rate 12% among 300,000; AID 2314; in the data active = max response mostly above about 13%, no sharp cut-off; inactive = mostly below about 14%; note: read at 38.3 µM for the half of the compounds with a filed dose; 0% is about no effect
# Shiga inhibitor – Shiga toxin inhibition | Vero cells, Shiga toxin protein synthesis inhibition reporter | hit rate 9.2% among 290,000 | inhibition, % at 38.7 µM; in the data active = inhibition mostly above about 28%, no sharp cut-off; inactive = mostly below about 43%; note: 0% is about no effect
# Pf growth 96h – inhibits malaria parasite growth, 96 h. P. falciparum luciferase reporter growth, 96 h. Potency, µM (highest dose often 28.7 µM), without a hit: at the top dose activity change, negative = inhibition, actives largely listed as inhibitors. hit rate 6.9% among 320,000; note: potency is the fitted concentration of half-maximal effect; % is set by controls: 0 for no effect and ±100 for the full control effect
#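 Delayed-death screen, second-generation endpoint: infected erythrocytes, 2% hematocrit, 0.05% parasitemia final; 96 hours at 37 C, 5% CO2; luciferase detection reagent; luminescence decrease equals reduced growth.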
# HCMV antiviral – human cytomegalovirus inhibition | activity change, negative = inhibition, % at 57.5 µM | AID 1259415 | HFF cells, HCMV-luciferase reporter, 72 h; stronger effect = lower value | hit rate 4.5% among 410,000; in the data active = activity change below about -60%; inconclusive = no clear call, values can overlap the other calls; inactive = above about -39%; note: % is set by controls: 0 for no effect and ±100 for the full control effect
#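 Steps: HFFs plated, 16 h 37C; compounds added; HCMV-luciferase added to MOI 1 PFU/cell; 72 h 37C; OneGlo reagent, 5 min room temperature; luminescence read, normalized to controls.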
# Pf growth 48h – P. falciparum growth inhibition at 48 hours (one generation); P. falciparum luciferase growth in erythrocytes, 48 h; Potency, µM (top dose mostly 28.7 µM), for inactives: at the top dose activity change, negative = inhibition, actives largely listed as inhibitors; hit rate 5.9% among 310,000; note: potency is the fitted concentration of half-maximal effect; % is set by controls: 0 for no effect and ±100 for the full control effect
#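 Erythrocytes infected with P. falciparum carrying an integrated firefly luciferase reporter (2% hematocrit, 0.1% parasitemia final) were exposed to compounds in RPMI 1640 with 0.5% Albumax at 37 C, 5% CO2. Growth inhibition was scored as reduced luminescence.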
# An asterisk follows results filed as active; i = inactive; u = inconclusive; x = not tested or not shown; + = active, no number; ! = a repeat was not active; [ ] = dose if it differs, or a comment. Most compounds without a hit are left out; they make up all but 20% or so of the library. Unless noted, calls come from the whole dose curve; as a rule, active = well fitted inhibition curve with a large enough effect; inconclusive = small, poorly fitted or top-dose-only effect, or another doubt; inactive = no such curve, though single readings can be large or run the other way.
SMILES,CHX counter,Shiga inhibitor,Pf growth 96h,HCMV antiviral,Pf growth 48h
CCOc1ccccc1-c1nnc(SCC(=O)NC2(C#N)CCCC2)o1,x,x,9.28µM*,-17.5,u
COc1cccc(NC(=O)c2ccc3c(=O)n4nc(Nc5ccccc5OC)sc4nc3c2)c1,x,x,x,-35.1,x
Cc1ccc2c(CNCc3cccs3)c(C(=O)O)n(Cc3ccc(F)cc3)c2c1,x,x,x,-102.4*,x
CCCNC(=O)CSc1cn(CC(=O)N2CCCCCC2)c2ccccc12,x,x,x,-12.2,x
COc1ccc(S(=O)(=O)c2c(Nc3ccc(C)cc3)sc(C(=O)c3ccc4c(c3)OCO4)c2N)cc1,x,x,x,-0.3,x
CCC(C)c1ccc(NC(=O)C2CC2)cc1 (centres undefined),24.7*,58.8*,170.7%,-23.6,u
Cc1ccc(S(=O)(=O)c2cnc(SCC(=O)Nc3ccccc3C(F)(F)F)[nH]c2=O)cc1C,x,x,x,15.0,x
Cc1ccc(C(=O)N2CCN(c3ccc(NC(=S)NC(=O)c4cccs4)cc3)CC2)cc1,-2.2,12.7,-14.7%,-74.1*,u
Cc1cc(NC(=O)CCC(=O)N(CC(=O)NC2CCCC2)Cc2ccco2)no1,0.3,-10.4,x,33.4,-14.7%
CCOC(=O)c1cnc2c(C)cc(Cl)cc2c1N1CCN(C)CC1,-3.8,-13.2,u,-62.0*,x
CC(C)c1ccc2[nH]c(O)c(N=NC(=O)c3ccc(CSc4nncn4C)cc3)c2c1,-3.1,-11.5,5.22µM*,-2.3,-16.7%
COc1ccc(S(=O)(=O)NCCc2csc(-c3ccc(F)cc3)n2)cc1,x,x,x,-29.1,x
COC(=O)c1ccc(OCC(O)Cn2cnc3cc(C)c(C)cc32)cc1 (centres undefined),x,x,x,18.8,x
N#C/C(=C\c1ccccn1)c1ccccn1,33.0*,60.7*,8.28µM*,-73.6*,u
CC(C)(C)c1ccc(C(=O)N2CCCCCC2=O)cc1,-7.4,-11.1,6.4%,-2.0,5.22µM*
CC1CCN(CC(=O)Nc2ccc3c(c2)OCO3)CC1,x,x,38.7%,53.0,-7.2%
CCCCOc1ccc(C(=O)NCC(c2ccc(Cl)cc2)N2CCOCC2)cc1 (centres undefined),x,x,x,5.7,x
c1nc(NCCN2CCOCC2)c2c3c(sc2n1)CCCCC3,-5.8,-18.4,u,0.8,-12.9%
COc1cccc(N(C(=O)CNC(=O)c2ccco2)C(C(=O)NC2CCCCC2)c2ccncc2)c1 (centres undefined),0.5,-2.1,9.28µM*,37.9,-5.1%
COc1ccc2c3c(ccc2c1)C(=O)/C(=C/O)CC3,x,x,x,9.9,x
O=C1CCC(=O)N1CC(=O)N(c1ccccc1)c1ccccc1,5.2,12.7,u,-7.2,9.9%
CCCOc1ccc(N2C(=O)C/C(=C\c3ccccc3)C2=O)cc1,0.9,-1.7,-12.5%,3.8,-20.8%
O=C(CCC(=O)Nc1ccccc1)N/N=C/C=C/c1ccccc1,10.0*,9.0,31.9%,-30.3,33.9%
O=C(Oc1cccc(NC(=O)c2ccco2)c1)c1cccc(S(=O)(=O)N2CCCC2)c1,18.0*,24.9,3.3%,19.9,31.8%
Cc1cc(O)c(/C=N/Nc2ccccc2Cl)c(=O)o1,22.1*,24.5,12.1%,13.8,u
SMILES,CHX counter,Shiga inhibitor,Pf growth 96h,HCMV antiviral,Pf growth 48h
Cc1ccc2nc(-c3ccc(NC(=O)COC(=O)c4ccco4)cc3)sc2c1,46.0*,79.9*,i,-5.9,246.2%
Cc1cc(NC(=O)CCC(=O)N(Cc2ccccc2)C2(C(=O)NC3CCCCC3)CCCC2)no1,7.1,-10.1,u,u,9.28µM*
CNS(=O)(=O)c1cccc(C(=O)OCC(=O)Nc2ccc(-c3nc4ccc(C)cc4s3)cc2)c1,44.5*,93.7*,95.6%,x,116.0%
COc1ccc(OC)c(NC(=O)C(=O)N/N=C(\C)CC(=O)Nc2ccc(Cl)cn2)c1,-2.9,-4.6,-3.7%,-13.4,9.3%
CCCCNC(=O)Nc1ccc(C2SCCS2)cc1,47.0*,86.5*,u,102.2,24.3%
Cc1ccc(-c2cc(C(=O)NCC3CCCO3)c3ccccc3n2)cc1C (centres undefined),18.6,21.0,u,-3.2,33.7%
COC(=O)C1=C(C)N=C2SC(C)C(=O)N2C1c1cccs1 (centres undefined),-4.4,-17.8,11.5%,17.4,-20.9%
O=C(CCn1c(=O)oc2ccccc21)Nc1cccc([N+](=O)[O-])c1,5.5,-15.4,119.7%,9.6,5.5%
O=C(Oc1ccccc1Cl)C1CCN(C(=O)c2ccc(F)cc2)CC1,x,x,3.5%,-24.4,26.3%
O=c1[nH]c2cc3c(cc2cc1CN(Cc1ccco1)C(=S)NCC1CCCO1)OCCO3 (centres undefined),-5.2,1.7,u,-17.2,-5.7%
CC(C)NC(=O)NC(=O)COC(=O)c1cc(S(=O)(=O)N2CCCCC2)ccc1N1CCOCC1,12.3*,43.8*,u,-19.2,8.28µM*
COC(=O)c1sc2nc(C)cc(C)c2c1N,8.9,31.3,6.6%,-17.6,43.5%
COc1ccc([C@]23Cc4ccccc4C(O2)c2c(c4ccc(OC)cc4oc2=O)O3)cc1,37.8*,+,1.69µM*,x,u
C/C(N)=C(/C#N)C(=O)CSc1nnc(Nc2c(C)cccc2C)s1,-1.4,39.6,11.7µM*,-67.1*!,u
CC(=O)c1ccc(OCCCC(=O)N(CCC2=CCCCC2)c2c(N)n(Cc3ccccc3)c(=O)[nH]c2=O)cc1,x,x,u,-27.2,u
Cc1ccc(C(=O)NC(=S)NCc2ccco2)cc1,34.9*,46.4,u,-7.9,52.6%
COCCOc1ccc(C(F)(F)F)cc1NC(=O)COC(=O)C12CC3CC(CC(O)(C3)C1)C2,-1.4,-10.2,u,41.7,2.33µM*
CCCCCCSc1ccc([C@@H]2[C@@H]3C(=O)N(CC)C(=O)[C@@H]3[C@]3(C(=O)OC)CCCCN23)cc1,x,x,x,20.8,x
O=C(/C(C=Nc1ccc(Br)cc1)=C(/O)c1ccco1)C(F)(F)F,41.7*,+,2.94µM*,128.6,227.5%
O=C1/C(=C\c2ccsc2)N2CCC1CC2,2.8,3.7,0.0%,-11.5,2.5%
CCOc1ccc2nc(/N=C/c3c(C)[nH]n(-c4ccccc4)c3=O)sc2c1,30.3*,61.4*,-2.8%,19.2,99.8%
COc1ccc(C(=O)c2c(C)n(CCN3CCOCC3)c3ccccc23)cc1,x,x,12µM*,-22.4,-14.7%
CC(C)(C)OC(=O)NCc1ccc(CNC(=O)c2[nH]cnc2C(=O)N[C@@H](Cc2ccccc2)C(=O)OC(C)(C)C)cc1,-1.1,-5.9,u,49.2,10.4µM*
CCOC(=O)c1c(NC(=O)C(C)Oc2ccccc2F)sc(C(C)=O)c1C (centres undefined),x,x,x,11.7,x
CCC(C)c1ccc(NC(=O)C2CC3CCC2C3)cc1 (centres undefined),x,x,x,111.8,x
CCc1cccc(-n2c(=O)c3cccnc3n2CC(=O)Nc2ccc(OC)c(Cl)c2)c1,x,x,x,-30.6,x
CC(C)(O)/C=C/C[C@](C)(O)C1CC[C@]2(C)C1[C@H](O[C@H]1O[C@@H](CO)[C@H](O)[C@@H](O)[C@@H]1O)CC1[C@@]3(C)CC[C@H](O)C(C)(C)C3[C@@H](O)C[C@]12C (some centres undefined),x,x,x,5.4,x
O=C(/C=C/c1ccc(O)c(O)c1)OC(Cc1ccc(O)c(O)c1)C(=O)O (centres undefined),1.2,5.3,-15.9%,-28.7,u
O=C(OCc1nnc(-c2ccccc2)o1)c1ccc2c(c1)OCCO2,22.2*,45.2*,104.4%,44.4,70.6%
